Tau ThT inhib: tau fibrillization inhibition (ThT binding) | P10636 | Potency, µM (series often up to 57.4 µM), without a hit: top-dose activity, negative = inhibition, most hits filed as inhibitors | recombinant tau K18 P301L, heparin-induced fibrillization, ThT fluorescence | 270,000 tested, 2.1% active; also: potency is read from the fitted curve at half-maximal effect; nearly all actives have a fitted effect of over 55% in size
Target sequence (P10636 561-689 P618L limits assumed): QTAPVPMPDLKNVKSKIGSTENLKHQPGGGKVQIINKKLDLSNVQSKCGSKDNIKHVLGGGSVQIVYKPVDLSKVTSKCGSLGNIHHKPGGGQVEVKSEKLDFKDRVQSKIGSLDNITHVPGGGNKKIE
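In this qHTS, human K18 P301L tau is incubated with compound and heparin for 6 hr at 37 C, and Thioflavin T fluorescence then reports fibril load.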
Tau fluor cs: counter-screen for tau fibril formation inhibitors; 280,000 tested, 0.93% active; Potency, µM (doses to about 57.7 µM), for inactives: at the top dose activity change, negative = decrease; AID 1463; tau K18 P301L Alexa594 fluorescence, heparin fibrillization; also: potency is read from the fitted curve at half-maximal effect; nearly all actives have a fitted effect of over 55% in size
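Human tau K18 P301L (15 uM unlabeled, 0.24 uM Alexa 594-labeled) in 100 mM sodium acetate pH 7 with 20 uM heparin, 6 hr at 37 C. ThT 30 uM added, 1 hr ambient; Alexa 594 FP and total fluorescence read at 555/632 nm.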
Tau FP inhib: inhibitors of human tau fibril formation | P10636 | K18 P301L tau heparin fibrillization, Alexa594 FP, 6 h | Potency, µM (top dose mostly 57.7 µM), without a hit: at the highest dose activity, negative = inhibition, most hits filed as inhibitors | 280,000 tested, 0.39% active; also: potency is read from the fitted curve at half-maximal effect; nearly all actives have a fitted effect of over 55% in size
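FP of Alexa 594-tau after heparin (20 uM) induction. Substrate: human K18 P301L, 15 uM unlabeled, 0.24 uM labeled. Buffer 100 mM sodium acetate pH 7. 6 hr, 37 C.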
JMJD2E inh: inhibitors of human JMJD2E histone demethylase. B2RXH2. JMJD2E catalytic domain, FDH-coupled NADH fluorescence (FDH is formaldehyde dehydrogenase). Potency, µM (doses to about 57.1 µM), inactives show at the top dose activity change, negative = inhibition, usual class: inhibitors. 230,000 tested, 1.6% active. AID 2147; active = well fitted inhibition curve with a large enough effect, not every such curve was filed as active; inconclusive = small, poorly fitted or top-dose-only effect, or another doubt; inactive = no such curve, though single readings can be large or run the other way;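 also: potency is read from the fitted curve at half-maximal effect; 0% = wells with enzyme and -100% = buffer wells without enzyme; nearly all actives have a fitted effect of over 50% in size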
Target sequence (B2RXH2 1-337 limits assumed): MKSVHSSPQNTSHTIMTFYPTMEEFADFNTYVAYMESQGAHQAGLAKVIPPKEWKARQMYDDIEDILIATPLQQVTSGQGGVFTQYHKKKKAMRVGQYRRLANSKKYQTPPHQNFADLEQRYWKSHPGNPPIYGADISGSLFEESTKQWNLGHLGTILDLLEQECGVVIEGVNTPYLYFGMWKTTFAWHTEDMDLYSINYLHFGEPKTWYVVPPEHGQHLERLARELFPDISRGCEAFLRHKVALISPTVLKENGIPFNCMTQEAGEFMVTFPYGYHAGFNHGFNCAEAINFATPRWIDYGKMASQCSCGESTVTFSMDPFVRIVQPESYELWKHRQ
Coupling enz: inhibits coupling enzyme system, counter-screen for aldolase hits. coupling enzyme system counterscreen, AmpLite Red fluorescence. activity change, negative = inhibition, % at 58.2 µM, hits read low. AID 2472. 290,000 tested, 0.67% active; in the data active = activity change below about -30%
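Coupling enzymes only (glyceraldehyde-3-phosphate) + compound, at 57.5 uM final, 10 min RT; add substrate/coupling/AmpLite Red mix, 20 min RT; fluorescence ex 525/em 598 nm. Actives flag coupling-system interference.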
* = called active by the depositor; u = inconclusive; x = not tested or not shown; [ ] = another dose, or the depositor's remark. Compounds with a hit are over-represented: about 3% of the library has one in this group of screens. Unless noted, calls follow the shape of the dose curve; as a rule, active = well fitted curve in the direction sought with a large enough effect; inconclusive = small, poorly fitted or top-dose-only effect, or another doubt; inactive = no such curve, though single readings can be large; an effect the other way counts as inactive or inconclusive. Unless noted, % is scaled to controls: 0 for no effect and ±100 for the full control effect.

SMILES	Tau ThT inhib	Tau fluor cs	Tau FP inhib	JMJD2E inh	Coupling enz
O=C(Nc1nc(-c2ccco2)c(-c2ccco2)s1)C1CC(=O)N(c2ccc3c(c2)OCCO3)C1 (configuration not stated)	14.1µM*	u	u	u	-9.8
CN(C(=S)Nc1ccccc1)c1ccccc1	3.7%	4.9%	1.4%	-4.1%	4.1
O=c1[nH]c2c(s1)C(c1ccco1)C1C3CCC(C3)C1S2 (configuration not stated)	u	-19.2%	-5.6%	-8.9%	-44.1*
Cc1ccc(NC2=C(Cl)C(=O)c3ccccc3C2=O)cc1	2.24µM*	u	u	2.3%	-22.4
CNc1ccc(/C=C(\C#N)C(=O)Nc2ccccn2)cc1[N+](=O)[O-]	x	x	x	x	0.6
O=C(/C(=N/N=C/c1ccc(O)c(O)c1)c1ccccc1)c1ccccc1	u	12.6µM*[quencher]	-6.6%	u	-6.6
COc1ccc(-c2nc(SCC(=O)Nc3ccc4c(c3)OCO4)c(-c3ccccc3)[nH]2)cc1	-0.4%	14.1µM*[quencher]	u	x	x
NCCCC[C@H](NC(=O)[C@H](CS)NC(=O)[C@@H](N)Cc1cnc[nH]1)C(=O)N[C@@H](Cc1ccccc1)C(=O)N[C@@H](Cc1c[nH]c2ccccc12)C(=O)N[C@@H](Cc1c[nH]c2ccccc12)C(=O)O	x	x	x	x	0.8
Cc1cc(C(=O)CSc2nnnn2-c2ccc(O)cc2)c(C)n1Cc1ccc2c(c1)OCO2	-17.2%	7.94µM*[quencher]	11.2µM*	-5.0%	3.6
CCOC(=O)CSc1nc2cc3c(cc2c(=O)n1CCCC(=O)NCc1ccc2c(c1)OCO2)OCO3	8.1%	2.8%	-0.6%	x	x
Oc1ccc2c(c1)C1CCCC1(N1CCOCC1)O2 (configuration not stated)	u	-26.2%	u	15.8µM*	-37.5*
Cc1cc(C(=O)NCCc2ccc(Cl)cc2)c2ccccc2n1	x	x	x	x	4.7
O=C(c1ccccc1)N1CCN(c2ncccn2)CC1	x	x	x	x	4.4
O=C(Nc1nc2c(F)cccc2s1)c1ccc2c(c1)OCCO2	-7.7%	u	u	x	x
Cc1ccc(NC(=O)NCC2CCN(Cc3cccc(Cl)c3)CC2)cc1Cl	-7.5%	u	28.2µM*	16.9%	1.2
Oc1ccccc1/C=N/NC(=S)NC1CC2CC1C1C=CCC21 (configuration not stated)	-10.8%	12.6µM*[quencher]	-12.9%	15.8µM*	-1.6
Cc1ccc(CNC(=O)c2cc(-c3ccc(C)cc3)nc3n[nH]c(-c4cccc([N+](=O)[O-])c4)c23)cc1	4.4%	-10.6%	1.5%	x	x
Cc1ccccc1-c1noc(-c2ccc(N3CCN(C)CC3)c([N+](=O)[O-])c2)n1	0.1%	-13.5%	1.1%	x	x
COc1ccc(N2CCN(C(=O)c3cc4c(s3)-c3ccccc3OC4)CC2)cc1	-9.0%	-12.2%	-5.2%	x	2.6
O=C(N/N=C/c1cccc([N+](=O)[O-])c1)c1cccc(Br)c1	-1.5%	-17.9%	-8.4%	-1.6%	3.2
CC1CCC(C(=O)O)NC1c1ccc(C#CCN(C)C)cc1 (configuration not stated)	2.5%[11.5 µM]	1.1%[11.6 µM]	4.6%[11.6 µM]	x	-0.1
CCOc1ccccc1-c1nnc2n1N=C(c1ccccc1OC)CS2	x	x	x	x	-1.2
CN(C)c1ccc(NC(=O)CN2CCC(N3CCCCC3)CC2)cc1	-9.9%	-0.2%	-2.6%	31.6µM*	-0.7
COCCn1c(N)c(C(=O)OCc2ccccc2)c2nc3ccccc3nc21	-14.7%	u	-0.7%	u	-36.7*
Cc1ccc(N(C)S(=O)(=O)c2ccc3[nH]c4c(c3c2)CCCC4)cc1	-4.7%	14.1µM*[quencher]	5.2%	x	x
SMILES	Tau ThT inhib	Tau fluor cs	Tau FP inhib	JMJD2E inh	Coupling enz
O=C(COc1ccc(Cl)cc1)Nc1sc2c(c1C(=O)Nc1cccc(Cl)c1)CCCC2	12.6µM*	-8.0%	u	x	x
Fc1ccc(CNc2nc(-c3ccc(Cl)cc3)cc(C(F)(F)F)n2)cc1	-13.6%	-22.1%	u	x	x
Cc1noc(C)c1-c1ccc2ncnc(NC3CCCc4ccccc43)c2c1 (configuration not stated)	x	x	x	x	-0.1
CN(C)c1ccc(CNc2ccc3c(c2)ncn3C)cc1	u	15.8µM*[quencher]	-0.3%	-24.6%	-6.2
COc1ccc2c(c1)C(=O)[C@H](OC(=O)NCc1ccco1)[C@@H](c1ccc(OC)c(Br)c1)O2	-13.8%	-7.1%	1.9%	-23.8%	-3.9
COc1ccc2c(c1)Cc1sc(NC(=O)c3cccc(Br)c3)nc1-2	3.98µM*	u	-5.7%	x	x
COc1cccc(NC(=O)Cn2c(=O)n(CCCCC(=O)NCc3ccc4c(c3)OCO4)c(=O)c3ccccc32)c1	-3.4%	-5.1%	0.8%	x	x
COc1cccc(CNC(=O)Cn2cc3c(n2)-c2c(oc(C(=O)N4CCOCC4)c2C)CC3)c1	-2.8%	-4.0%	-3.7%	x	x
COc1cccc(C(=O)/C=C/Nc2cc(C)ccc2O)c1	3.55µM*	15.8µM*[quencher]	6.5%	u	-6.2
CCOc1ccc(Nc2c(S(=O)(=O)c3ccc(Cl)cc3)cnc3ccc(OCC)cc23)cc1	-14.8%	-13.6%	3.3%	x	x
CCOc1ccc(NC(=O)NC(C)c2c(-n3cccc3)sc3c2CCN(CC)C3)cc1 (configuration not stated)	-12.9%	u	11.7%	x	x
O=C(Nc1ccc(N2CCN(C(=O)c3ccc(Cl)cc3)CC2)cc1)c1cc2ccccc2o1	u	u	6.2%	-9.1%	0.4
Cc1ccc(NC(=O)Cc2c[nH]c3ccccc23)cc1S(=O)(=O)N1CCCCCC1	-7.6%	14.1µM*[quencher]	8.5%	-8.6%	-5.1
CCNC(=O)c1c(C)oc2ncn(C)c(=O)c12	1.0%	-1.3%	u	x	x
O=S(=O)(c1ccc(F)cc1)N1CCN(c2ccc(F)cc2)CC1	x	x	x	x	3.9
CCOc1ccc(/C=N/NC(=O)Cc2csc(Nc3cccc(C(F)(F)F)c3)n2)cc1	u	10µM*[quencher]	-0.4%	-10.2%	6.1
COc1ccccc1NC(=O)C(Cc1ccccc1)NS(=O)(=O)c1cccc2nsnc12 (configuration not stated)	-2.5%	-11.8%	7.9%	x	x
CCOC(=O)c1ccc(NC(=O)CCC(=O)N2Cc3ccccc3Oc3ncccc32)cc1	4.7%	-13.5%	-1.9%	x	x
COc1ccc(N(C)C(=O)Nc2ccc3nsnc3c2)cc1	u	-14.5%	-4.5%	-17.1%	-14.8
Cc1ccc(CCNC(=O)CCn2nc(-c3ccc(Cl)cc3)ccc2=O)cc1	6.9%	1.0%	3.0%	x	x
CCOC(=O)C1CCCN(C(=O)Cn2cnc3c2c(=O)n(C)c(=O)n3C)C1 (configuration not stated)	-6.6%	5.3%	4.5%	2.2%	1.9
Cc1cc2c(c(=O)o1)C(c1ccc([N+](=O)[O-])o1)C(C#N)=C(N)O2 (configuration not stated)	14.1µM*	-25.2%	u	u	-9.3
Oc1ccc(NC(=S)Nc2ccc(F)cc2)cc1	x	x	x	x	3.2
COC(=O)C1=C(C(=O)OC)[C@@H]2N(Cc3ccccc3)c3ccccc3[C@@]23C[C@@H](C(=O)OC)N(S(=O)(=O)c2ccc(C#N)cc2)C3=N1	-1.8%[11.5 µM]	-11.5%[11.6 µM]	-0.6%[11.6 µM]	-8.8%[11.4 µM]	-2.3
CCOc1ccc(N(C)S(=O)(=O)c2ccc(C)c(C(=O)OCC(=O)c3c[nH]c4ccccc34)c2)cc1	2.7%	u	8.91µM*	-9.5%	-3.6

Screening data as filed in PubChem.
